Source: PubChem (National Center for Advancing Translational Sciences (NCATS))
Methyltransferases: Primary Screen for Target Class Profiling of Small Molecule Inhibitors of Methyltransferases; calls only at 40 µM; 3.9% of 25,000 active; purified enzyme, MTase-Glo SAH luminescence; hits give low values; call rule not given here
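Each enzyme was assayed with SAM and its substrate. SAH formation detected by MTase-Glo luminescence; single-point 40 uM screen[…].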
* hit, by the source's call; i = inactive; + = active, no number. Many of the other results were omitted from the sample, so hits are more common in it than they were. % is set by controls: 0 for no effect and ±100 for the full control effect.

SMILES	Methyltransferases
Cc1ccc(CCNC(=O)c2cc3n(n2)CC(C)(C(=O)NC2CCCCC2)N(C)C3=O)cc1 (configuration not stated)	i
Cc1cccc(NC(=O)CSc2nnc3n(CC(C)C)c(=O)c4ccccc4n23)c1	i
Cc1ccc(Cn2c(=O)c3ccc(C(=O)NC4CCCCC4)cc3n3c(=O)n(C)nc23)cc1	i
O=c1c2ccccc2n2c(-c3cccc(Cl)c3)nnc2n1CCc1ccccc1	i
O=C(CCCc1nnc2n3nc(-c4ccccc4)nc3c3ccccc3n12)N1CC=C(c2ccccc2)CC1	i
COc1cccc(-c2cn(-c3ccc(CCN4CCC(O)CC4)cc3)c3ncnc(N)c23)c1	+
O=C1Nc2ccc(I)cc2/C1=C/c1cc(Br)c(O)c(Br)c1	+
CN1C(=O)c2cc(C(=O)N3CCN(c4ncccn4)CC3)nn2CC1(C)C(=O)NC1CCCCCC1 (configuration not stated)	i
CC(C)CCn1c(=O)c2ccc(C(=O)NCC(C)C)cc2n2c(=O)n(CC(N)=O)nc12	i
COCC(=O)Nc1ccc(-c2noc([C@@H]3CCCN3Cc3ncc[nH]3)n2)cn1	i
COc1ccc(NC(=O)N2CCc3c2ccc2ccccc32)cc1N1CCN(C)CC1	i
COC1C=C(C)C(O)(CO)C2(C)CCCC(C)(C)C12 (configuration not stated)	+
COc1ccccc1CNC(=O)C1c2c(n(C)c3ccccc23)SCC(=O)N1c1ccc(F)cc1F (configuration not stated)	i
Cc1ccc2nc(Nc3ccc4c(c3)n(C)c(=O)n4C)c(-n3nc(C)cc3C)nc2c1	i
CC1(C(=O)NC2CCCC2)Cn2c(nc3ccccc32)C(=O)N1Cc1ccco1 (configuration not stated)	i
CCC(C)NC(=O)c1ccc2c(=O)n(C)c3nnc(SCC(=O)Nc4ccc(C)cc4)n3c2c1 (configuration not stated)	i
CC1=CC(=O)C(=C(C)C)CC2C1CCC2(C)O (configuration not stated)	i
CCCCN1C(=O)c2cc(C(=O)Nc3cc(F)ccc3F)nn2CC1(C)C(=O)NC1CCCC1 (configuration not stated)	i
COc1ccccc1CNC(=O)C1(C)Cn2c(cc3ccccc32)C(=O)N1Cc1cccc(C)c1 (configuration not stated)	i
CCCC1(CCC)CCC2(CCN(CCCN(CC)CC)C2)CC1	+
COc1ccc(CCNc2ncnc3c2CN(C2CCC2)C(=O)N(C)C3)cc1	i
C=C1C(=O)OC2C1C(O)CC1(C)C(O)CCC(C=O)C21 (configuration not stated)	i
CC1(C(=O)NC2CCCCCCC2)Cn2c(ccc2-c2ccco2)C(=O)N1CCc1ccccc1 (configuration not stated)	i
Nc1ncnc2c1ncn2[C@@H]1O[C@H](CO)[C@@H](O)[C@H]1O	i
CCOCCCN1C(=O)c2cc(-c3ccc(OC)c(OC)c3)nn2CC1(C)C(=O)NC1CCCCC1 (configuration not stated)	i
SMILES	Methyltransferases
CC(=O)Nc1c2n(c3ccc(F)cc13)CC(C)(C(=O)NC1CCCC1)N(Cc1ccccc1C)C2=O (configuration not stated)	i
CCC(Cc1ccccc1)NC(=O)Cn1c(=O)oc2cc(S(=O)(=O)NCc3ccccc3)ccc21 (configuration not stated)	i
Cc1[nH]c(/C=C2\C(=O)Nc3ccc(S(=O)(=O)N(C)c4cccc(Cl)c4)cc32)c(C)c1C(=O)N1CCN(C)CC1	+
CCOc1ccc(-c2cc3n(n2)CC(C)(C(=O)NC2CCCCC2)N(c2ccccc2C)C3=O)cc1 (configuration not stated)	i
COc1cccc(CN2C(=O)c3ccc(-c4ccccc4)n3CC2(C)C(=O)NC2CCC(C)CC2)c1 (configuration not stated)	i
CCOC(=O)c1cc2n(n1)CC(C)(C(=O)NC1CCCCCC1)N(c1cc(C)cc(C)c1)C2=O (configuration not stated)	i
Cc1nc(C#Cc2ccnc(Cl)c2)c(C)n1-c1ccc(F)cc1	+
O=C(/C=C/c1ccc(O)cc1)O[C@@H]1C[C@@](O)(C(=O)O)C[C@@H](O)[C@@H]1O	i
COc1ccc(-c2cnc3ccc(NCc4ccc(S(N)(=O)=O)cc4)nn23)cc1OC	+
CCS(=O)(=O)N1CCN(c2ccc(Nc3ncc(C(N)=O)c(NC4CC4)n3)cc2)CC1	+
CCOC(=O)c1ccccc1NC(=O)N1Cc2c(sc3c2CCN(C)C3)-n2cccc2C1CC (configuration not stated)	i
O=c1[nH]c2cc(Br)c(S(=O)(=O)NCCN3CCN(c4ccccc4F)CC3)cc2[nH]1	i
Cn1cncc1C(N)(c1ccc(Cl)cc1)c1ccc2c(c1)c(-c1cccc(Cl)c1)cc(=O)n2C (configuration not stated)	+
Cc1ccc(NC(=O)N2CCn3cccc3C2C)cc1 (configuration not stated)	i
Cn1cc(-c2cnn3c(N)c(Br)c([C@@H]4CCCNC4)nc23)cn1	+
O=C(NCc1ccccc1Cn1cccn1)c1ccc2cccc(F)c2n1	i
CC1=CC(=O)[C@@]2(C(C)C)C[C@@H]12	+
NS(=O)(=O)c1ccc(-n2nc(C(F)(F)F)cc2-c2ccc(Cl)cc2)cc1	i
Cc1ccc(Cl)cc1NC(=O)CSc1nnc2[nH]c(=O)c(C)nn12	i
CCc1cc2c(cc3n2CC(C)(C(=O)NC2CCCCCC2)N(c2cccc(C)c2C)C3=O)s1 (configuration not stated)	i
CN1C(=O)c2cc(C(=O)NC3CCCCC3)nn2CC1(C)C(=O)NC1CCCC1 (configuration not stated)	i
COc1ccc(N(C(=O)Nc2c(C)cccc2C)c2cc(Nc3ccc(N4CCN(C)CC4)cc3)ncn2)c(OC)c1	+
Cn1c(=O)c2ccc(C(=O)NC3CCCCC3)cc2n2c(SCC(=O)NCc3ccccc3)nnc12	i
CCOC(=O)c1cc2n(n1)CC(C)(C(=O)NC1CCCC1)N(Cc1ccc(OCC)cc1)C2=O (configuration not stated)	i
C=C1C(=O)OC2/C=C(\CO)CC/C=C(\C=O)C(OC)C(OC(=O)C(C)CC)C12 (configuration not stated)	+
SMILES	Methyltransferases
CCC(C)C(=O)O[C@H]1[C@@H](O[C@H]2O[C@H](CO)[C@@H](O)[C@H](O)[C@H]2O)O[C@H](CO)[C@@H](O)[C@@H]1O (some centres not stated)	i
CC(C)CCNC(=O)C1(C)Cn2c(cc3ccccc32)C(=O)N1c1cccc(Cl)c1 (configuration not stated)	i
CN(C(=O)Cn1nc2n(C)c(=O)c3ccc(C(=O)NC4CCCCC4)cc3n2c1=O)c1ccc(F)cc1	i
CCOC(=O)c1cc2n(n1)CC(C)(C(=O)NCc1ccccc1OC)N(c1ccccc1C)C2=O (configuration not stated)	i
O=C(Cn1nc2c(cc1=O)CCCCC2)Nc1nnc(C2CCCO2)s1 (configuration not stated)	i
O=C(Nc1ccc(Cl)cc1)N1Cc2c(sc3c2CCCC3)-n2cccc2C1c1ccccc1 (configuration not stated)	i
Cc1ccc(Cn2nc3n(Cc4ccc(C)cc4)c(=O)c4ccc(C(=O)NC(C)C)cc4n3c2=O)cc1	i
